Our source for the ΔTm values is ChEMBL document CHEMBL5724796, “Tm Shift (DSF) assay results for EUbOPEN Chemogenomics Library” (2024).

Residues, ends and D or L forms follow the SMILES beside them. *: point of attachment. Cbz = O=C(OCc1ccccc1)*; CH2F = FC*

Common to all, as to conditions: Compound concentration 20.0 uM
Test [1] has as its target Tyrosine-protein kinase ABL1 (Homo sapiens) (UniProt P00519).
Test [2] has as its target Bromodomain-containing protein 4 (Homo sapiens) (UniProt O60885).
The target of test [3] is Cyclin-dependent kinase 2 (Homo sapiens) (UniProt P24941).
Test [4] deals with Casein kinase I isoform delta (Homo sapiens) (UniProt P48730).
For test [5], the target named is Glycogen synthase kinase-3 beta (Homo sapiens) (UniProt P49841).
The target of test [6] is Mitogen-activated protein kinase 1 (Homo sapiens) (UniProt P28482).
For test [7], the target named is T1, Aurora kinase A (Homo sapiens) (UniProt O14965).
T1 sequence (whole entry): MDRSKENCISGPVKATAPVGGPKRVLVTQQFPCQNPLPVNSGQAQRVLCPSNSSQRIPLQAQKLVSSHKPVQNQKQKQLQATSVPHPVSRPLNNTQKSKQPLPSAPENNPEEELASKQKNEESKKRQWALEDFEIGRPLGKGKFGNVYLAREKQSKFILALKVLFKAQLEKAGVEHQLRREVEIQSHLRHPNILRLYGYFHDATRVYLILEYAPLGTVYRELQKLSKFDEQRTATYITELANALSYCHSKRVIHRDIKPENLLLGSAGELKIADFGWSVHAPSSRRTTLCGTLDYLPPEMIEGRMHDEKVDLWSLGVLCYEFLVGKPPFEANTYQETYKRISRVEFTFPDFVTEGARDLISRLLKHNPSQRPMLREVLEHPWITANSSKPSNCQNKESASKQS

The target in test [8] is T2, Transcription intermediary factor 1-alpha (Homo sapiens) (UniProt O15164).
T2 sequence (whole entry): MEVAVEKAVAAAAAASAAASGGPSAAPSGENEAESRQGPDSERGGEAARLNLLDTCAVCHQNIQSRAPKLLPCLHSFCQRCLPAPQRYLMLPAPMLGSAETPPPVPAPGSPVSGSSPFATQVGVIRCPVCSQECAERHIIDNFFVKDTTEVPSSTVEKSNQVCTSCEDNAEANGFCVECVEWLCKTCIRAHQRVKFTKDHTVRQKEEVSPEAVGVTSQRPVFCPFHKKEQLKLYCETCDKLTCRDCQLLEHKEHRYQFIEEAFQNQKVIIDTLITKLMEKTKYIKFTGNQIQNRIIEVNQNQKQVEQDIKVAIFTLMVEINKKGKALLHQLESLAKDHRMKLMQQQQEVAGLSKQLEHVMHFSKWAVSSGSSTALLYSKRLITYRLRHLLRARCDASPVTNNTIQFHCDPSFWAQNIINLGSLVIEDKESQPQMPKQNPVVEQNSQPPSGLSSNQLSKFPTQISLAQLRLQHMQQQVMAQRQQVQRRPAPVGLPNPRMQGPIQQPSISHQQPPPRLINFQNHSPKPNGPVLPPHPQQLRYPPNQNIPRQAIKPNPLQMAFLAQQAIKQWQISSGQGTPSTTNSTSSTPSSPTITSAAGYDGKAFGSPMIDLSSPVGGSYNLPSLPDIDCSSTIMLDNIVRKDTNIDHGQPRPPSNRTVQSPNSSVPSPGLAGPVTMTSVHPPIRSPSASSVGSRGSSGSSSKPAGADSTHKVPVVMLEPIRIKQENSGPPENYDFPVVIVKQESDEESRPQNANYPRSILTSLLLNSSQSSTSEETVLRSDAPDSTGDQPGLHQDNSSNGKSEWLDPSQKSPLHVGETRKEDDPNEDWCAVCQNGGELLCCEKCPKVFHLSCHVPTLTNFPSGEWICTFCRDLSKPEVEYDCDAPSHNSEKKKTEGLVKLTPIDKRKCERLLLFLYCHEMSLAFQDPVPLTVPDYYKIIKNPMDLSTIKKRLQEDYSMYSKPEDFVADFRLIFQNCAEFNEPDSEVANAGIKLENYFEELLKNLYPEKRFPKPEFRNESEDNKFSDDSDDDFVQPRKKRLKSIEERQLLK

Chain of Tyrosine-protein kinase ABL1 (Homo sapiens) (P00519 whole entry): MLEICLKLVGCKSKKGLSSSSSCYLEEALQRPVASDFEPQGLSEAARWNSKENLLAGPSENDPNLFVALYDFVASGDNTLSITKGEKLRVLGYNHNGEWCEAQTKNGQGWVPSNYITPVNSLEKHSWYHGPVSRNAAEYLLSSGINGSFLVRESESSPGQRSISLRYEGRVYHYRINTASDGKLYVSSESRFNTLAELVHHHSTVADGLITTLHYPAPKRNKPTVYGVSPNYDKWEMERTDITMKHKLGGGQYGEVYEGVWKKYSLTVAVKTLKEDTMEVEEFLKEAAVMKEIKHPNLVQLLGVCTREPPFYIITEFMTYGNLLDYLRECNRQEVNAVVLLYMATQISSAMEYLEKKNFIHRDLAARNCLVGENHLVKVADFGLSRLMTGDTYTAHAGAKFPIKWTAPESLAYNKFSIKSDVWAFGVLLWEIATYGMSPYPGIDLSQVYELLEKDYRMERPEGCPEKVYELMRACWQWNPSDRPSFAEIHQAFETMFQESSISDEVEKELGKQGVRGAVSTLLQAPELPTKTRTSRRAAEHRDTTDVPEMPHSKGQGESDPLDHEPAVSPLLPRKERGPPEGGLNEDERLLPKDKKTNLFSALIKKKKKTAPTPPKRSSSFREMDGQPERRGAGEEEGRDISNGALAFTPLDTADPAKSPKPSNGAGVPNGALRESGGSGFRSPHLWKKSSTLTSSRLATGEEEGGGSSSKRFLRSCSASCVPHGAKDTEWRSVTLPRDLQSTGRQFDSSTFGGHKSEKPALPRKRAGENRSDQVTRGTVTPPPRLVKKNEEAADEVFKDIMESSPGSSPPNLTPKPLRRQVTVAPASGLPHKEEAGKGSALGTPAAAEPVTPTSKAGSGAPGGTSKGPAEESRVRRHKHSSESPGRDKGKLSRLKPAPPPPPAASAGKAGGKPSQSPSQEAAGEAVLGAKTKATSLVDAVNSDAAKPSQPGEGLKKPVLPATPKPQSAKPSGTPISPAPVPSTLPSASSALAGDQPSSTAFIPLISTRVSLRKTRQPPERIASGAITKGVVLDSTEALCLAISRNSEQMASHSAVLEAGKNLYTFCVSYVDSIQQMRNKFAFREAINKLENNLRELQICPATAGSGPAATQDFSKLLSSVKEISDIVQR
Chain of Mitogen-activated protein kinase 1 (Homo sapiens) (P28482 whole entry): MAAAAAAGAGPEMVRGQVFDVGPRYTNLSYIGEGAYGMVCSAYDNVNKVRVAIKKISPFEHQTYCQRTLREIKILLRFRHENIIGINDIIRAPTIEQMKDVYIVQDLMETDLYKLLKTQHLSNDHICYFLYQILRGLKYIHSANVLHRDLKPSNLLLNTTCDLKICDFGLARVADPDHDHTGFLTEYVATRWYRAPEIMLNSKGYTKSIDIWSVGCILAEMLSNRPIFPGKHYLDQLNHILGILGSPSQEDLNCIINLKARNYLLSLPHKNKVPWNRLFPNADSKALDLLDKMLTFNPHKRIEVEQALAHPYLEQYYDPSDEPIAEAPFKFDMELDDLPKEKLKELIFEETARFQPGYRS
Chain of Casein kinase I isoform delta (Homo sapiens) (P48730 whole entry, looked up, canonical isoform): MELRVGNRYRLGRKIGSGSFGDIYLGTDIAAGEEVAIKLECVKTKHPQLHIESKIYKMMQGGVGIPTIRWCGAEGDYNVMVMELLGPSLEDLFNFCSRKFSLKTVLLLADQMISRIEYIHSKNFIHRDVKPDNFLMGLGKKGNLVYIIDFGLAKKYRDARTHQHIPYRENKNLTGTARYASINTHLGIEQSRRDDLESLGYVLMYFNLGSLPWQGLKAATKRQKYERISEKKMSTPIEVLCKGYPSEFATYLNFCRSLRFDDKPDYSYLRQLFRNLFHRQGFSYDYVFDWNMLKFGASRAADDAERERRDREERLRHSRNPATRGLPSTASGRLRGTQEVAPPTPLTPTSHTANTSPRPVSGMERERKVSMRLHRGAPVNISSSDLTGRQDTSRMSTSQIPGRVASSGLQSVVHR
Chain of Glycogen synthase kinase-3 beta (Homo sapiens) (P49841 whole entry, looked up): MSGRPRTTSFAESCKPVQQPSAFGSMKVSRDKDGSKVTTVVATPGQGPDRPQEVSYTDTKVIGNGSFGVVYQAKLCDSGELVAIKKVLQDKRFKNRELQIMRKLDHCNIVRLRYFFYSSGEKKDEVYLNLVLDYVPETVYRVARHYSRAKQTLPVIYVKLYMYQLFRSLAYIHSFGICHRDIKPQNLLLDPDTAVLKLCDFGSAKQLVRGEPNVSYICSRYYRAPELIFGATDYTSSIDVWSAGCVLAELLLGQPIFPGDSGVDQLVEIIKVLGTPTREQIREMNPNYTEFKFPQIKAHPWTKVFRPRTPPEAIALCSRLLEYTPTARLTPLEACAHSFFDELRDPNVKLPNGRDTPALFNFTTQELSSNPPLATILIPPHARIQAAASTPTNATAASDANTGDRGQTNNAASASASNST

What is called ΔTm is the shift of the melting midpoint relative to a reference. As for `CC(=O)O[C@]1(C(C)=O)CC[C@H]2[C@@H]3C=C(Cl)C4=CC(=O)[C@@H]5C[C@@H]5[C@]4(C)[C@H]3CC[C@@]21C`, the ΔTm in test [1] was 0.36 °C; in test [2] it was -1.71 °C; in test [3], 0.15 °C; in test [4], 0.16 °C; in test [5], -0.72 °C; in test [6], -0.22 °C. Further, the ΔTm in test [7] was -1.49 °C; in test [8], -1.08 °C.

For `Cc1ncsc1-c1ccc(CNC(=O)[C@@H]2C[C@@H](O)CN2C(=O)[C@@H](NC(=O)COCC(C)(COCCOCCOCCNC(=O)C[C@@H]2N=C(c3ccc(Cl)cc3)c3c(sc(C)c3C)-n3c(C)nnc32)COCCOCCOCCNC(=O)C[C@@H]2N=C(c3ccc(Cl)cc3)c3c(sc(C)c3C)-n3c(C)nnc32)C(C)(C)C)cc1`, the ΔTm in test [1] was -0.19 °C; in test [2] it was 0 °C; in test [3], -4.95 °C; in test [4] it was -6.12 °C; in test [5], -4.05 °C; in test [6], -12 °C. For the same compound, the ΔTm in test [7] was -4.07 °C; in test [8] it was -6.48 °C.

Regarding `CCCOc1cc(OCCCCN(C)C)cc(Oc2cc3c(cc2NS(=O)(=O)c2ccc(OC)c(OC)c2)n(C)c(=O)n3C)c1`, the ΔTm came out at 0.57 °C in test [1]; 0.5 °C in test [2]; 0.09 °C in test [3]; 0.22 °C in test [4]; 0.59 °C in test [5]; 0 °C in test [6]. Also, in test [7], the ΔTm was -0.88 °C.

Take `Cc1cc(C(=O)CN2CCC(O)CC2)c(C)n1-c1ccc(C#N)cc1`: the ΔTm in test [1] was 0.11 °C; in test [2], -2.81 °C; in test [3], -0.05 °C; in test [4], -0.34 °C; in test [5], -0.73 °C; in test [6] it was 0.01 °C. The ΔTm is -2.48 °C in test [7] and -1.8 °C in test [8].

With `COCCOc1cc(CC2CCN(CCc3ccc4c(c3)C(=O)CCO4)CC2)ccc1Br`, the ΔTm in test [1] was 0.83 °C; in test [2], -2.23 °C; in test [3], 0.15 °C; in test [4], -0.07 °C; in test [5], -0.17 °C; in test [6], 0.56 °C. For the same compound, the ΔTm in test [7] was -2.41 °C; in test [8], -0.98 °C.

`COC(=O)CC[C@H](NC(=O)[C@H](Cc1c[nH]c2ccccc12)NC(=O)OCc1ccccc1)C(=O)N[C@@H](Cc1cnc[nH]1)C(=O)N[C@@H](CC(=O)OC)C(=O)CF` (Cbz-WE(OMe)HD(OMe)-CH2F): the ΔTm in test [1] was 0.62 °C; in test [2] it was -1.63 °C; in test [3] it was 0.18 °C; in test [4] it was 0.21 °C; in test [5] it was -0.68 °C; in test [6] it was -0.1 °C. Moreover, the ΔTm in test [7] is -0.45 °C; in test [8] it was -0.87 °C.

Turning to `COc1cc2c(cc1-c1c(C)noc1C)[nH]c1nc(C)nc(Nc3cc(C4CC4)nn3C)c12`, the shift in melting temperature (ΔTm) in test [1] is 0.79 °C; in test [2], 14.9 °C; in test [3] it was -0.63 °C; in test [4], -0.39 °C; in test [5] it was 0.26 °C; in test [6] it was 0.59 °C. The figures for the ΔTm in test [7] and in test [8] were -0.72 °C and 0.66 °C, respectively.

With `O=C(NCc1ccc(F)cc1)C1CCN(S(=O)(=O)c2cc(Cl)cc(Cl)c2)CC1`, the ΔTm in test [1] was 0.19 °C; in test [2], 1.03 °C; in test [3] it was 0.65 °C; in test [4], -0.2 °C; in test [5] it was -0.78 °C; in test [6] it was 1.32 °C. In addition, the ΔTm in test [7] is -1.86 °C; in test [8], 0.75 °C.

Turning to `CS(=O)(=O)c1ccc(Oc2cc(F)cc(C#N)c2)c2c1[C@H](O)[C@H](F)[C@@H]2F`, the ΔTm in test [1] is 0.05 °C; in test [2] it was 2.78 °C; in test [3], 0.17 °C; in test [4], -0.33 °C; in test [5] it was -0.61 °C; in test [6] it was 0.64 °C. The ΔTm in test [7] is -2.09 °C; in test [8], 1.99 °C.

`CCS(=O)(=O)N1CC(CC#N)(n2cc(-c3ncnc4[nH]ccc34)cn2)C1`: the ΔTm in test [1] was 2.37 °C; in test [2], -1.2 °C; in test [3] it was 0.85 °C; in test [4], 1.28 °C; in test [5], 3.43 °C; in test [6], 0.18 °C. Further, the ΔTm in test [7] was 5.08 °C; in test [8] it was -0.73 °C.
